Bioassay records as filed in PubChem.
Hits are enriched below; roughly 4.6% of the tested compounds scored in any of these assays.
D1 antag: Antagonist of Human D 1 Dopamine Receptor: qHTS | 360,000 compounds, 3.2% hits | AID 504652, 2011 | HEK293 TREx D1 cells, calcium flux, dopamine EC80; stronger effect = lower value | D(1A) dopamine receptor (Homo sapiens), P21728 | activity change, negative = inhibition, % at 10 µM; in the data active = activity change below about -30%; also: % is scaled to controls: 0 for no effect and ±100 for the full control effect
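Tetracycline-induced HEK293 T-REx cells with force-coupled D1 receptor were loaded with a no-wash calcium dye. Compound was added after a 10 s baseline and read kinetically for 180 s; EC80 dopamine was then added and calcium flux followed another 180 s.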
Epigenetic derep: Quantitative High-Throughput Screen for Regulators of Epigenetic Control | murine LDR cells, GFP reporter derepression, 30 h | Potency, µM (titrated, usually from 53.9 µM), for the others: at the top dose GFP activation, hits mostly activators | 280,000 compounds, 0.2% hits | AID 1865, 2009; active = well fitted activation curve with a large enough effect; inconclusive = small, poorly fitted or top-dose-only effect; also: potency is read from the fitted curve at half-maximal effect; % of control where 0% means no effect; nearly all actives have a fitted effect of over 60% in size
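Readout is the number of GFP-expressing murine LDR cells, counted by cytometry following washing. Cells were treated with compound for 30 h at 37 C; the stably integrated CMV-GFP locus is normally silent.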
D1 agonist: Allosteric Agonists of the Human D1 Dopamine Receptor: qHTS; D(1A) dopamine receptor (Homo sapiens), P21728; HEK293 T-REx D1 cells, calcium flux, agonist mode; activation, % at 2 µM; 360,000 compounds, 1% hits; AID 504660, 2011; also: 0% is about no effect
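Agonism was scored from calcium flux recorded over 180 s (1 read/s) after pintool compound addition, following a 10-cycle baseline. Cells were inducible force-coupled HEK293 TREx D1, plated overnight at 30 C and loaded with no-wash calcium dye.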
TRHR enhancer: qHTS for Small Molecule Agonists and Allosteric Enhancers of Human TRH Receptor: Primary Screen for Enhancers; Thyrotropin-releasing hormone receptor (Homo sapiens), P34981; TRHR cells, fluo-8 calcium fluorescence, EC20 TRH enhancement; enhancement, % at 2 µM; 360,000 compounds, 0.66% hits; AID 493056, 2011; in the data active = enhancement above about 30%; also: 0% is about no effect
Target sequence (P34981 whole entry, looked up): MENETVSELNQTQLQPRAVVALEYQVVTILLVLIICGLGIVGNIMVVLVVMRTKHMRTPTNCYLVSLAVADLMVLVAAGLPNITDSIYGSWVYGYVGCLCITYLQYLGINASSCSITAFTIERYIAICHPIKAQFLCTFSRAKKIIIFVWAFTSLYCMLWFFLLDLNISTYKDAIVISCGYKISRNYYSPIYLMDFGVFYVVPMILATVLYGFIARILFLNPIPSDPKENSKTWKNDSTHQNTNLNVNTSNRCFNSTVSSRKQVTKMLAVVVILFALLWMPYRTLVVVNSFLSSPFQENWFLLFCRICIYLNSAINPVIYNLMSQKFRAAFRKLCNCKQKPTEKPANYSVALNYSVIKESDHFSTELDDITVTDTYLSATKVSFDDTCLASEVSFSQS
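TRHR-expressing cells loaded with fluo-8 calcium dye were read kinetically (ex 480/em 530) during compound addition, then stimulated with an EC20 of TRH (10 nM final). Enhancement of the Gq-mediated intracellular calcium response was scored.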
D1 potentiator: Potentiators of Human D1 Dopamine Receptor: qHTS; potentiation, % at 10 µM; D(1A) dopamine receptor (Homo sapiens), P21728; 360,000 compounds, 0.036% hits; HEK293 TREx D1 cells, calcium flux, dopamine EC20 potentiation; in the data active = potentiation above about 30%; also: 0% is about no effect
TRHR agonist: qHTS for Small Molecule Agonists and Allosteric Enhancers of Human TRH Receptor: Primary Screen for Agonists | Thyrotropin-releasing hormone receptor (Homo sapiens), P34981 | activation, % at 2 µM | TRHR cells, calcium flux fluo-8, FDSS agonist mode | AID 493084, 2011 | 360,000 compounds, 0.18% hits; also: 0% is about no effect
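In this calcium-flux screen, cells bearing human TRHR are dye-loaded with fluo-8, baselined for 10 cycles, then exposed to library compounds; positive kinetic calcium responses during the agonist phase mark hits, with TRH as control.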
The depositor's hits bear a star; u = inconclusive; x = no result given; [ ] = dose if it differs, or a comment. Rule as the data show it, unless noted: active = activation above about 30%; inactive = the rest.

SMILES	D1 antag	Epigenetic derep	D1 agonist	TRHR enhancer	D1 potentiator	TRHR agonist
COc1ccccc1NC(=O)CSc1n[nH]c(Cc2ccccc2)n1	-18	x	6	-9	-3	0
CCOCCCNC(=S)N1CCCN(c2nc3cc(C)c(C)cc3cc2C#N)CC1	-33*	3%	0	4	-3	-1
COc1ccc(-c2noc(-c3ccc(NC4CCCC4)c([N+](=O)[O-])c3)n2)cc1OC	-21	-4%	14	1	-2	0
Fc1cc(F)c2ncc3c(-c4ccccc4)nn(-c4cccc(Cl)c4)c3c2c1	2	4%	1	0	3	-1
CCOc1ccccc1OCCCOc1ccc(C)cc1Br	5	-1%	3	2	3	0
CCOc1ccccc1Nc1nnc(-c2cc3cc(Cl)ccc3oc2=O)s1	-10	17%	18	-2	-2	2
C/C(=N\OCC(=O)OCC(=O)Nc1cc(S(C)(=O)=O)ccc1Cl)c1ccc2c(c1)OCO2	-14	x	5	-8	0	-1
CCCNC(=O)N1CCN(S(=O)(=O)c2ccc3c(ccn3C)c2)CC1	10	-3%	0	-3	-1	0
Cc1sc2c(c1C)c(=O)n(-c1cccc(C(F)(F)F)c1)c(=O)n2Cc1ccccc1C#N	1	2%	11	2	-1	-1
CC(=O)c1ccc(NC(=O)COCc2cc(-c3ccco3)on2)cc1	-26	-3%	3	7	0	-1
COc1ccc(N2CC(NC(=O)C3CC3)CC2=O)cc1 (centres undefined)	x	4%	2	13	-1	-1
CCC(C(=O)N1CCN(c2ccccc2F)CC1)n1nc(C)c2sc3ccccc3c2c1=O (centres undefined)	1	-4%	3	6	2	0
CCOC(=O)c1ccc(CN(Cc2ccc(F)cc2)S(=O)(=O)c2ccc(F)c(C(=O)Nc3c(C)cccc3C)c2)cc1	-11	0%	2	-2	-2	1
COc1cccc(-c2ccc3c(N)c(C(=O)c4ccc(F)cc4)sc3n2)c1	-10	u	150*	8	-4	24
CCCCNC(=O)c1sc2ncccc2c1-n1cccc1	-3	-2%	0	4	-2	0
COCCNC(=O)/C(C#N)=c1\s/c(=C\c2ccccc2OC(F)F)c(=O)n1Cc1ccccc1	-7	u	-1	-13	-2	103*
CS(=O)(=O)N(CC(=O)N1CCN(c2ccc(F)cc2)CC1)c1ccc(F)c(Cl)c1	x	0%	-1	39*	0	0
COc1ccc(N2CC(C(=O)Nc3c4c(nn3-c3ccccc3)CS(=O)(=O)C4)CC2=O)cc1 (centres undefined)	-52*	x	1	-3	-7	0
Cc1ccc(C2C(C(=O)c3cccs3)=C(O)C(=O)N2c2nnc(C)s2)cc1 (centres undefined)	-21	-2%	141*	1	-2	56*
CC(C)Cc1ccc(C(C)C(N)=NCCc2ccccc2)cc1 (centres undefined)	20	x	30*	-6	-8	3
COc1ccc(/C=C/C(=O)Nc2ccc3nc4c(c(Nc5ccc(OC)c(OC)c5)c3c2)CCCC4)cc1	-6	-1%	0	6	2	0
OC1CCN(Cc2cn(Cc3ccccc3)nc2-c2cc3ccccc3o2)CC1	-31*	1%	25	6	-6	5
CCN(CC)CCn1c(=N)n(CCOc2ccccc2Cl)c2ccccc21	-7	-1%	53*	5	-2	-1
CC(=O)c1c(C)n(-c2ccccc2)c2ccc(O)cc12	-38*	1%	0	4	-6	-1
CC(C)NC(=O)CC(c1ccccc1)c1cc(Br)ccc1O (centres undefined)	5	3%	44*	8	2	-1
SMILES	D1 antag	Epigenetic derep	D1 agonist	TRHR enhancer	D1 potentiator	TRHR agonist
O=C(Nc1ccc(CN2CCCCC2)cc1)c1cccc(F)c1	9	1%	3	-3	-8	1
CC[C@@H](c1ccccc1)n1c(=O)n2n(c1=O)[C@H]1[C@H](O)[C@H]3O[C@H]3C(=O)[C@H]1CC2	x	5%[10.1 µM]	x	x	x	x
O=C(CS(=O)(=O)Cc1ccccc1)N1CCN(c2cccc(C(F)(F)F)c2)CC1	-33*	4%	12	-7	-2	0
CCOc1ccc(NS(=O)(=O)c2ccc3[nH]c4c(c3c2)CCCC4)cc1	-52*	-1%	0	6	1	0
O=C1c2cccc3c(O)ccc(c23)C(=O)N1c1ccc(Cl)cc1	8	x	470*	12	19	0
CCN(CC)c1ccc(/C=C(/C#N)c2nc3ccccc3[nH]2)c(OC(C)C)c1	x	13µM*	x	x	x	x
O=C(O)c1ccc(NS(=O)(=O)c2ccc3c(c2)C2C=CCC2C(c2ccccc2F)N3)cc1 (centres undefined)	-35*	1%	0	6	-2	-3
CCOC(=O)C(Cc1ccccc1)C(=O)Nc1cccc(C)c1 (centres undefined)	-3	-1%	-1	31*	6	-1
CC1CCN(C(=O)CN2c3ccc(C(C)C)cc3-c3ccccc3S2(=O)=O)CC1	6	-3%	1	-13	-2	0
CN(C)CCN(C(=O)c1ccc2c(c1)OCCO2)c1nc2ccc(Cl)cc2s1	-4	-1%	6	-1	-4	0
O=C(O)CCCCCNC(=O)c1ccc(Br)cc1	-15	-1%	2	-1	-2	0
COc1ccccc1/C=C/C(=O)/C=C/c1ccccc1O	-34*	u	4	-12	-5	-1
CN(Cc1ccco1)c1ncnc2ccc(-c3cccc(Cl)c3)cc12	4	x	4	-4	-6	1
O=C(O)COc1ccccc1/C=N/NC(=O)CNC(=O)c1ccco1	-58*	x	2	3	-3	0
COc1ccc(C(=O)/C(C#N)=N/Nc2cccc([N+](=O)[O-])c2)cc1	-32*	-1%[10.1 µM]	20	-14	-9	1
Cc1cc(C)c2c(=O)n(CC(=O)Nc3ccc(Br)c(C)c3)sc2n1	-49*	0%	17	3	-21	1
COCCCn1c(=O)c2sccc2n2c(CCCC(=O)NCc3ccc(OC)cc3)nnc12	-31*	x	4	1	-2	0
